Compound activity from PubChem BioAssay.
Compounds with a hit are over-represented: about 3.4% of the library has one in this group of screens.
TEAD-YAP inh = TEAD-YAP interaction inhibition, primary screen, TEAD-YAP interaction inhibitor project, luminescence, HEK-TIYL cells. actives 1.4% (n = 640,000). inhibition, % at 9.12 µM. AID 1259422, 2018. TEAD-Gal4/YAP UAS-luciferase luminescence; in the data active = inhibition above about 32%
GPR151 ag = activators of human GPR151, primary screen, cell-based, PathHunter beta-arrestin, luminescence. actives 1% (n = 650,000). PathHunter beta-arrestin GPR151 cells. activation, % at 11.2 µM; in the data active = activation above about 4.9%
FBW7 activator = FBW7 E3 ligase activators, primary screen, biochemical, AlphaScreen, human; AlphaScreen FBW7–phospho-cyclin E peptide binding, activator screen; normalized activity (activation), % at 26.1 µM; actives 0.13% (n = 650,000); AID 1259310, 2017; in the data active = normalized activity above about 1.9%;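 note: purified mutant Fbw7 with reduced substrate affinity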
MITF primary = MITF inhibitors, primary screen, biochemical, AlphaScreen, human. AID 1259374, 2018. AlphaScreen MITF homodimerization, bead proximity signal. actives 0.91% (n = 650,000). Microphthalmia-associated transcription factor (Homo sapiens), O75030. inhibition, % at 2.6 µM; in the data active = inhibition above about 50%
Target sequence (O75030 whole entry, looked up): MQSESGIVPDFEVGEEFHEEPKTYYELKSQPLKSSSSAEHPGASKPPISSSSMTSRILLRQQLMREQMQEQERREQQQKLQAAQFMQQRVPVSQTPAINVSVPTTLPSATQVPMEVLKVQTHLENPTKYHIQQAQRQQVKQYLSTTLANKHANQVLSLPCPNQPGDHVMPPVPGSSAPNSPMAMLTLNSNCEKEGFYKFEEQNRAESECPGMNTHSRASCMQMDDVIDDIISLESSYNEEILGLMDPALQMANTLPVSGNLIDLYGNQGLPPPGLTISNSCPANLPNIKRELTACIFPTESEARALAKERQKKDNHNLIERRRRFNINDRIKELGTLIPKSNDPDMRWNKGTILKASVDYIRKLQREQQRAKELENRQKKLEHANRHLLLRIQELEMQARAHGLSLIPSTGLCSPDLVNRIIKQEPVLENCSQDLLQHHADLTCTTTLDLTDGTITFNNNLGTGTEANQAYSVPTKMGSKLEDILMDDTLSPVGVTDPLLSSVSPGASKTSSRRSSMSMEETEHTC
MITF confirm = MITF inhibitors, retest of hits, confirmation, biochemical, AlphaScreen, triplicate. shares compounds with MITF primary. AlphaScreen MITF homodimerization, biotin/His-MITF beads. inhibition, % at 2.6 µM. actives 16% (n = 4,700);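 active = inhibition above a cutoff derived from the DMSO control wells, cut at about 28% in these data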;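 note: inhibitors lower the bead chemiluminescence by keeping MITF from dimerizing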
AlphaScreen intf2 = AlphaScreen optical interference compounds, counter-screen for MITF inhibitor project, biochemical, triplicate; inhibition, % at 2.6 µM; LysRS AlphaScreen counterscreen, signal interference; shares compounds with MITF primary; actives 7.6% (n = 4,700);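 active = inhibition above a cutoff derived from the DMSO control wells, cut at about 30% in these data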
Large screens that a line does not name were inactive (follow-up assays come after a bar, where shown).

CN1CCN(CCOc2ccc(Cl)c(Cl)c2)CC1	MITF primary 68.8 | MITF confirm inactive | AlphaScreen intf2 inactive
COc1cccc(CN2CCN(Cc3ccc(Cl)cc3)CC2)c1OC	MITF primary 70 | MITF confirm inactive | AlphaScreen intf2 inactive
Cc1ccc(CNC(=O)CSCc2ccc(F)cc2)cc1	none
COc1ccc(OC)c(CN2CCN(Cc3ccccc3Cl)CC2)c1	MITF primary 76.5 | MITF confirm inactive | AlphaScreen intf2 inactive
O=S(=O)(c1ccc(F)cc1)N1CCC(O)(c2cccnc2)CC1	MITF primary 72 | MITF confirm inactive | AlphaScreen intf2 inactive
CC(C)(C)c1nnc(NC(=O)CN2C(=O)C3C4C=CC(C4)C3C2=O)s1 (stereo not drawn)	MITF primary 67.6 | MITF confirm inactive | AlphaScreen intf2 inactive
COc1ccccc1NC(=O)CCSc1ccccc1	none
O=C(Cn1c(=O)c2cccn2c2ccccc21)N1CCC2(CC1)OCCO2	none
O=C(NCc1ccccn1)c1ccc(N2CCC3(CC2)OCCO3)c([N+](=O)[O-])c1	none
CCOC(=O)C1CCN(Cc2ccc(C(F)(F)F)cc2)CC1	MITF primary 51 | MITF confirm inactive | AlphaScreen intf2 inactive
COc1ccc(C(=O)/C=C/c2cccc(F)c2)cc1	none
COc1ccc(OC)c(CN2CCN(Cc3ccc(Br)cc3)CC2)c1	MITF primary 76.6 | MITF confirm inactive | AlphaScreen intf2 inactive
CCOC(=O)c1c(C)[nH]c(C(=O)CSc2nnc(NCc3ccccc3)s2)c1C	none
NC(=O)C1CCCN1c1nc(-c2cccs2)nc2ccccc12 (stereo not drawn)	none
COc1ccc(C)cc1N(CC(=O)Nc1ccc(F)cc1F)S(C)(=O)=O	MITF primary 51.5 | MITF confirm inactive | AlphaScreen intf2 inactive
COc1cc(CN2CCOCC2)ccc1OCc1ccccc1	none
COc1ccc(C2C(C#N)=C(N)Oc3c2c(C)nn3-c2ccccc2)cc1OC (stereo not drawn)	none
CCN(CC)S(=O)(=O)c1cccc(NC(=O)C(=O)C2C(=O)Nc3ccccc32)c1 (stereo not drawn)	none
COc1ccc(Nc2nc(-c3cc(OC)c(OC)c(OC)c3)nc3ccccc23)cc1OC	none
COc1ccc(CN2CCCC(C(=O)N3CCCCCC3)C2)cc1OC (stereo not drawn)	MITF primary 60.1 | MITF confirm inactive | AlphaScreen intf2 inactive
COc1cc(/C=N/NC(=O)c2nn(C)cc2I)ccc1O	none
CCCCOC(=O)C1=C(C)NC(=O)NC1c1ccc(OCC)c(OC)c1 (stereo not drawn)	none
Fc1ccc(NCc2nnc(SCCN3CCOCC3)n2-c2ccccc2)cc1	MITF primary 67 | MITF confirm inactive | AlphaScreen intf2 inactive
COc1cc(C(=O)NNC(=O)c2cccc(Cl)c2)cc(OC)c1OC	none
OCCCNc1ccc2ncc(-c3cccc4ccccc34)n2n1	none
CCOc1cc(CN2CCN(Cc3cccnc3)CC2)ccc1OC	MITF primary 74 | MITF confirm inactive | AlphaScreen intf2 inactive
Cn1cccc1CN1CCN(Cc2ccco2)CC1	MITF primary 69 | MITF confirm inactive | AlphaScreen intf2 inactive
CCCS(=O)(=O)N1CCN(Cc2ccc(OCc3ccccc3)c(OC)c2)CC1	MITF primary 64 | MITF confirm inactive | AlphaScreen intf2 inactive
CN1CCN(c2ccc(-c3nc(NCCN4CCOCC4)c4ncn(-c5ccsc5)c4n3)cc2)CC1	none
CCN(CC)CC(=O)Nc1cccc(OC)c1	none
COc1ccc(CN2CCN(Cc3ccccc3Cl)CC2)c(OC)c1	MITF primary 79.8 | MITF confirm inactive | AlphaScreen intf2 inactive
O=C(NC1CC1)c1ccc(-c2cnn3c(N4CCC[C@H]4CO)ccnc23)cc1	none
COc1ccc(NC(=O)c2cc3cccc(OC)c3oc2=Nc2ccc(C(=O)O)cc2)c(OC)c1	none
O=C(Cc1ccccc1)Nc1ccccc1[N+](=O)[O-]	none
Cc1ccc(NC(=O)CN2CCC(C(=O)NC3CC3)CC2)cc1	MITF primary 112 | MITF confirm inactive | AlphaScreen intf2 inactive
CCOC(=O)c1sc(NC(=O)COc2ccc(-c3ccccc3)cc2)c(C(=O)OCC)c1C	none
COc1ccccc1C(=O)Nc1nc2ccc(NC(C)=O)cc2s1	none
COCCCNC(=O)Cc1c(C(=O)O)n(C)c2ccccc12	none
CN(C)CCCCOc1ccc([N+](=O)[O-])cc1	MITF primary 76.9 | MITF confirm inactive | AlphaScreen intf2 inactive
O=[N+]([O-])c1ccc(N2CCN(Cc3cc(Br)cs3)CC2)cc1	MITF primary 55.6 | MITF confirm inactive | AlphaScreen intf2 inactive
Cc1[nH]c(=O)[nH]c1C(=O)CCCCC(=O)OCC(=O)Nc1ccccc1[N+](=O)[O-]	MITF primary 113 | MITF confirm 115 | AlphaScreen intf2 93
COc1ccccc1CN1CCN(Cc2ccccn2)CC1	MITF primary 65.3 | MITF confirm inactive | AlphaScreen intf2 inactive
Cc1cccc(NC(=O)/C(C#N)=C\c2ccccc2O)c1	none
Cc1cc(C)nc(NS(=O)(=O)c2ccc(NC(=O)Cc3ccc(F)cc3)cc2)n1	none
COc1ccccc1COCC(O)CNCc1ccncc1 (stereo not drawn)	MITF primary 70 | MITF confirm inactive | AlphaScreen intf2 inactive
CCC(C)(C)c1ccc(OCCN2CCNCC2)cc1	MITF primary 72.2 | MITF confirm inactive | AlphaScreen intf2 inactive
COc1ccc(CCNC(=O)NC2CC(=O)N(c3cccc(F)c3)C2)cc1 (stereo not drawn)	none
COc1cccc(C(=O)N2CCN(Cc3ccc(C)cc3)CC2)c1	MITF primary 58 | MITF confirm inactive | AlphaScreen intf2 inactive
O=C(NNc1ncnc(NNC(=O)c2ccncc2)c1[N+](=O)[O-])c1ccncc1	MITF primary 65 | MITF confirm 66 | AlphaScreen intf2 100
c1ccc(-c2cc(N3CCOCC3)nc(-c3ccccn3)n2)nc1	TEAD-YAP inh 45, MITF primary 113 | MITF confirm 117 | AlphaScreen intf2 100
COC(=O)c1c(OCc2cccnc2)cc(=O)n2c1CCN(Cc1cc(C)ccc1C)CC2	none
CCOc1cc(CN2CCN(Cc3ccccc3C)CC2)ccc1OC	MITF primary 52 | MITF confirm inactive | AlphaScreen intf2 inactive
CC(C)=C1C2CC2C2C(C(=O)O)C12 (stereo not drawn)	MITF primary 60.0 | MITF confirm inactive | AlphaScreen intf2 inactive
